# Test results from the supplement of paper PMC12340641.
# Counter-ions that a name gives are not always drawn.
# Columns and labels:
# [1] = molecular target: IKZF1 (dCK*-IKZF1 fusion in HEK293FT) (UniProt Q13422); experiment: inhibition of IKZF1 HTRF signal (DMSO = 0%, pomalidomide 10 uM = 100%); higher = lower IKZF1 protein level; conditions: compound concentration: 5 uM, overnight (~20 h)
# Method in brief: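 Percent inhibition of IKZF1 signal was calculated per plate with vehicle and a reference degrader as anchors. The anchors were 0% for vehicle and 100% for the degrader, applied to background-subtracted 665/620 nm time-resolved FRET ratios from a commercial HTRF total-IKZF1 kit. Signal came from HEK293FT cells stably expressing an IKZF1 fusion, treated overnight at 37 °C with 5 μM compound in single wells of 384-well plates.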
# [2] = test system: HEK293FT dCK*-only; experiment: relative growth in counter assay (no AraC = 100%, AraC + DMSO = 0%); higher = more growth rescue independent of IKZF1; conditions: compound concentration: 5 uM; AraC concentration: 0.3 uM; overnight pretreatment + 4 days AraC
# Method in brief: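 Nuclei were counted by imaging after Hoechst 33342 staining on day 5, in HEK293FT cells (300/well, 384-well) expressing only an engineered kinase construct. Compound at 5 μM went in 2 h after seeding, followed after overnight at 37 °C by a nucleoside suicide substrate at 0.3 μM plus medium for 4 days. Per plate, wells lacking suicide substrate defined 100% and those with substrate plus vehicle defined 0%.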
# [3] = test system: HEK293FT dCK*-IKZF1; experiment: relative growth recovery (pomalidomide 10 uM = 100%, DMSO = 0%); higher = more growth rescue (IKZF1 fusion degradation); conditions: compound concentration: 5 uM; AraC concentration: 0.3 uM; overnight pretreatment + 4 days AraC
# Method in brief: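 Means of duplicates from different days are given for growth recovery, normalised per plate against a reference degrader and vehicle. The reference degrader set the 100% level and vehicle the 0% level. HEK293FT cells stably expressing a deoxycytidine kinase–IKZF1 fusion (300/well, 384-well) received 5 μM compound 2 h after seeding and, after overnight at 37 °C, 0.3 μM of a nucleoside suicide substrate plus medium for 4 days. Nuclei stained with Hoechst 33342 were then counted by whole-well imaging on day 5.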
# IKZF1 (dCK*-IKZF1 fusion in HEK293FT), sequence (Q13422 whole entry, looked up, the tested form may be a part): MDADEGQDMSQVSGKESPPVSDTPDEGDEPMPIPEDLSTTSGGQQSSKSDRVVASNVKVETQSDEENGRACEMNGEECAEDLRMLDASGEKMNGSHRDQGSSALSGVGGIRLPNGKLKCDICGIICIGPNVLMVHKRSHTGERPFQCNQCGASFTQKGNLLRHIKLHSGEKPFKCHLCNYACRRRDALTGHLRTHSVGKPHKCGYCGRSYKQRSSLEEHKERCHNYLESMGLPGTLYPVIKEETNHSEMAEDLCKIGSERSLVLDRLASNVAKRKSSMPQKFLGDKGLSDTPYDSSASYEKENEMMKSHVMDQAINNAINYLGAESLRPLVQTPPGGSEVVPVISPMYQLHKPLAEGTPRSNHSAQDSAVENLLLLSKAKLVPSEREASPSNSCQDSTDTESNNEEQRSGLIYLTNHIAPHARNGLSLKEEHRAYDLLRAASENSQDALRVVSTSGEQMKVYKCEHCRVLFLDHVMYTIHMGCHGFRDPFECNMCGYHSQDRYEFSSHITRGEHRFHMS
Compound,inhibition of IKZF1 HTRF signal [1],relative growth in counter assay [2],relative growth recovery [3]
CC(C)(N)c1nc(-c2ccc(OC(F)(F)F)cc2)c[nH]1,-29.8%,5.76%,-3.6%
Cc1cc(C(C)(C)CC(C)(C)C)ccc1OCCOCC[N+](C)(C)Cc1ccccc1,-17.4%,-4.05%,5.47%
"COc1ccc(/C=C/C(=O)/C=C(O)/C=C/c2ccc(OC)c(OC)c2)cc1OC [Dimethylcurcumin, ASC-J9]",-40.7%,-25.6%,-5.62%
Fc1ccc(CNc2ncnc3ccc(F)cc23)cc1 [spautin-1],8.67%,-2.11%,5.96%
CN1CCN(Cc2ccc(-c3cnc4[nH]cc(-c5ccc6[nH]ccc6c5)c4c3)cc2)CC1,-32.6%,-34.1%,-11.6%
NC(=S)N/N=C/c1ncccc1N [Triapine],-21.7%,-34.8%,-13%
CN(C)CC(O)Cn1c2ccc(Br)cc2c2cc(Br)ccc21 (centres undefined) [wiskostatin],-32.4%,-9.92%,-2.88%
Cc1cc(/C=C2\SC(=O)N(c3ccccc3)C2=O)c(C)n1-c1cccnc1,-32.6%,-4.98%,0.895%
CN(C)c1ccc(C(=C2C=CC(=[N+](C)C)C=C2)c2ccc(N(C)C)cc2)cc1,-12.9%,-35.1%,-13.1%
O=C(/C=C/c1cccnc1)c1ccncc1,-25%,-28.4%,-6.42%
C[n+]1c2cc(N)ccc2cc2ccc(N)cc21,69.3%,-34.9%,-15%
CN(C)CCC=C1c2ccccc2CCc2ccccc21 [Amitriptyline HCl],22.6%,6.15%,-1.42%
O=C(c1cc(S(=O)(=O)Nc2ccccc2F)c(F)cc1Cl)N1CCN2CCC[C@@H]2C1,-26%,-1.66%,-3.52%
